# The full list was thinned out, with hits kept by preference.
# Shiga toxin inh = inhibitors of Shiga toxin in Vero cells | AID 2315 | actives 9.2% (n = 290,000) | Vero cells, Shiga toxin protein synthesis inhibition reporter | inhibition, % at 38.7 µM; in the data active = inhibition mostly above about 28%, no sharp cut-off; inactive = mostly below about 43%; also: 0% is about no effect
# CHX counter = counter-screen hit for Shiga toxin inhibitors, cycloheximide; cell reporter, cycloheximide protein synthesis inhibition counterscreen; actives 12% (n = 300,000); max response, %; in the data active = max response mostly above about 13%, no sharp cut-off; inactive = mostly below about 14%; also: read at 38.3 µM for the half of the compounds with a filed dose; 0% is about no effect
# LmPK inh = blocks Leishmania mexicana pyruvate kinase activity | actives 0.37% (n = 290,000) | Q27686 | purified LmPK, Kinase-Glo ATP luminescence, 1 h | Potency, µM (doses to about 57.5 µM), inactives show top-dose activity change, negative = inhibition, usual class: inhibitors; also: potency is read from the fitted curve at half-maximal effect; % is scaled to controls: 0 for no effect and ±100 for the full control effect
# Target sequence (Q27686 whole entry, looked up): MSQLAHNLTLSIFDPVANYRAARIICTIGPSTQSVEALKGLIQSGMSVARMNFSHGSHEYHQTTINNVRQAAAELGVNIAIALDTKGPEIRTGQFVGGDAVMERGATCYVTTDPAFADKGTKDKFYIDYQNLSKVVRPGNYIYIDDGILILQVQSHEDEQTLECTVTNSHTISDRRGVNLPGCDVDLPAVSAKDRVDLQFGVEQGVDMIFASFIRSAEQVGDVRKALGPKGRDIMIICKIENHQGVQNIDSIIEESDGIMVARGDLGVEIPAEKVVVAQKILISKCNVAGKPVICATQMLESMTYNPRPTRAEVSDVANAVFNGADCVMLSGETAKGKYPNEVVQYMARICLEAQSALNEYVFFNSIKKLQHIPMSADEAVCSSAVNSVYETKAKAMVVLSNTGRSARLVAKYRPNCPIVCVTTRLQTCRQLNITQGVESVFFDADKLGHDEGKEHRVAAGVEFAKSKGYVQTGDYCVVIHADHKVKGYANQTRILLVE
#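 Pyruvate kinase activity monitored as ATP production (luciferase luminescence). Conditions: 0.1 nM enzyme, 0.5 mM PEP, 0.1 mM ADP, 1 h, RT; normalized against uninhibited and no-enzyme wells.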
# NS1 inh = blocks influenza NS1 protein function; AID 2326; Potency, µM (highest dose often 46.1 µM), without a hit: at the top dose activity, positive = more growth; actives 0.4% (n = 270,000); calls by dose curve; also: potency is read from the fitted curve at half-maximal effect; actives are rising curves; nearly all actives have a fitted effect of over 50% in size
#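 In this qHTS, NS1 from influenza A is expressed in budding yeast, where it slows growth. Cells are switched from glucose to 2% galactose medium (pH 6.0, -URA), treated with compound, and growth recovery is read at OD600.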
# Tb PYK inh = T. brucei pyruvate kinase inhibition; Q57TT1; TbPYK enzyme, Kinase-Glo Plus ATP luminescence, 45 min; Potency, µM (series often up to 76.8 µM), inactives show top-dose activity, negative = inhibition, actives largely listed as inhibitors; actives 0.12% (n = 410,000); also: potency is read from the fitted curve at half-maximal effect; % is scaled to controls: 0 for no effect and ±100 for the full control effect; nearly all actives have a fitted effect of over 50% in size
#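 Luminescence from Kinase-Glo Plus, added after a 45-minute room-temperature reaction, served as the end-point read-out. The enzyme and substrate were preincubated with compound before ADP (130 uM final) initiated turnover. Concentration-effect curves came from normalized qHTS data.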
# SARS PLpro yeast = inhibitors of SARS-CoV papain-like protease in yeast; S. cerevisiae expressing SARS-CoV PLpro, growth rescue; Potency, µM (highest dose often 32.9 µM), inactives show at the top dose activity, positive = growth rescue, most hits filed as activators; actives 0.19% (n = 330,000); AID 485353; calls by dose curve; also: potency is read from the fitted curve at half-maximal effect; 0% is about no effect; nearly all actives have a fitted effect of over 55% in size
# An asterisk follows results filed as active; ? = inconclusive; nt = no result given; + = active, no number; [ ] = remark or other dose. Unless noted, calls follow the shape of the dose curve; as a rule, active = well fitted curve in the direction sought with a large enough effect; inconclusive = small, poorly fitted or top-dose-only effect, or another doubt; inactive = no such curve, though single readings can be large; an effect the other way counts as inactive or inconclusive.
SMILES,Shiga toxin inh,CHX counter,LmPK inh,NS1 inh,Tb PYK inh,SARS PLpro yeast
O=C(/C=C/c1ccc(Cl)cc1)NCc1ccco1,94*,25*,-1%,-20%,?,-3%
CC(C)(C)c1ccc(CC(=O)N2CCC2(C)C(=O)NS(=O)(=O)c2ccc(C#N)cc2)cc1 (centres undefined),nt,nt,nt,nt,-2%,nt
Cc1cc2nc(-c3cccc(Br)c3)c(CC(C)(C)C)n2c(C)c1Br,nt,nt,nt,nt,-1%,nt
Oc1ccc(C2=NN(c3ccccc3)C(c3ccc(F)cc3)C2)cc1 (centres undefined),29,9,0%,-60%,-1%,-12%
O=S(=O)(NCc1ccccn1)c1cc(C(F)(F)F)ccc1Cl,20,-2,-4%,-2%,0%,-1%
CC(=O)c1cc(F)c(N2CCN(C(=O)c3ccco3)CC2)cc1C,0,31*,1%,-15%,-6%,-4%
COc1ccc(NC(=O)CSc2nccn2Cc2ccccc2)cc1,164*,53*,-7%,-5%,1%,9%
C/C(=N/NC(=O)CNC(=O)c1cccs1)c1ccco1,51*,-3,1%,0%,-2%,0%
COC(=O)c1ccc(COc2ccc(/C=N/N3CCN(C)CC3)cc2)cc1,155*,56*,3%,-9%,2%,1%
O=C(Nc1n[nH]c(=S)s1)c1ccc2ccccc2c1,69*,34*,-1%,5%,?,0%
CC(=O)N(C)c1ccc(NC(=O)C(Sc2ccccc2)c2ccccc2)cc1 (centres undefined),43*,18*,5%,nt,-5%,0%
COC(=O)C1=C(C(=O)OC)[C@@H]2N(C)c3ccccc3[C@@]23C[C@@H](C(=O)OC)N(S(=O)(=O)c2ccc(C#N)cc2)C3=N1,nt,nt,-4%[11.5 µM],nt,nt,nt
Cc1ccc(C(=O)NCC(=O)N2CCCCCC2)cc1,46*,50*,3%,-12%,-10%,28%
CCc1nc2ccc(C(=O)NCCOc3ccc(OC)cc3)cn2c1N(C)Cc1cccs1,nt,nt,nt,nt,1%,nt
ClCc1csc(-c2ccccc2Cl)n1,5,13,3%,nt,1%,0%
Cc1ccsc1/C=N/NC(=O)C(=O)NCC(C)C,76*,41*,-1%,2%,-23%,0%
Cc1ccc(NC(=O)Cc2c(C(=O)O)n(C)c3ccccc23)cc1F,44,12,25%,nt,0%,1%
CN(C)/C=N/NC(=O)c1ccccc1,31,4,-2%,nt,8%,-1%
C/C(=N\NC(=O)c1ccccc1)c1ccc(N2CCOCC2)cc1,54*,58*,-1%,-21%,2%,5%
CN(C)C1(CNC(=O)c2ccc(Cl)c(S(=O)(=O)NCc3ccco3)c2)CCCCC1,38,23*,6%,16%,-13%,15%
CCN(Cc1ccccc1)S(=O)(=O)c1cc(C(=O)Nc2cc(Cl)cc(Cl)c2)ccc1F,nt,nt,nt,nt,-8%,nt
COc1ccc(CCN(C)C2CCCN(C(=O)CCSC)C2)cc1OC (centres undefined),-1,-2,7%,-6%,1%,-1%
CCOc1cc(S(=O)(=O)NCCc2c(C)[nH]c3ccc(C)cc23)ccc1Br,nt,nt,nt,nt,4%,nt
CN(CC1COc2ccccc2O1)C(=S)Nc1ccccc1F (centres undefined),25,8,-3%,-1%,-9%,-9%
CC(=O)c1ccc(N/C=C\C(=O)c2ccc(C)cc2)cc1,112*,53*,-9%,-1%,4%,0%
SMILES,Shiga toxin inh,CHX counter,LmPK inh,NS1 inh,Tb PYK inh,SARS PLpro yeast
C/C(=N\Nc1ccccc1[N+](=O)[O-])c1ccccc1O,90*,41*,-5%,-6%,0%,?
Cc1ccc(-c2nc(N)s[n+]2-c2ccccc2)cc1,91*,81*,32µM*,24%,?,8%
COc1cccc(C=Nc2cc(C)on2)c1O,-8,-2,16µM*,-19%,-3%,0%
Oc1ccccc1/C=C/c1noc(-c2ccccc2O)n1,70*,33*,-3%,0%,5%,0%
CCOc1ccccc1N1CCN(C(=O)CCNS(=O)(=O)c2ccccc2F)CC1,nt,nt,nt,nt,0%,-1%
COc1cc(CC(=O)OCC(=O)NC2CCCCC2C)cc(OC)c1OC (centres undefined),nt,nt,nt,nt,0%,-7%
C/C(=N\Nc1nc2ccccc2[nH]1)c1ccc(N2CCOCC2)cc1,61*,40*,0%,nt,3%,0%
CCN(CC)S(=O)(=O)c1ccc(-c2csc(C)n2)s1,13,7,-1%,-7%,-2%,0%
COc1ccc(-c2nnc(SCC3CCCO3)n2C)cc1 (centres undefined),61,38*,1%,nt,-2%,2%
CCc1nc2c(OCCOc3ccc(F)cc3)cccn2c1N(C=O)Cc1ccc(OC)cc1,nt,nt,nt,nt,-3%,nt
CCOC(=O)CN1C(=O)S/C(=C/c2cc(C)n(C)c2C)C1=O,nt,nt,nt,nt,-4%,nt
CC(CCc1ccccc1)NC(=O)c1ccc2nc(N3CCOCC3)sc2c1 (centres undefined),-9,5,-3%,nt,-5%,-2%
CN(C)c1cccc(-c2cc(Nc3ccc(C(C)(C)C)cc3)ncn2)c1,nt,nt,nt,nt,8%,nt
Cc1cc(Cl)c2oc(C(=O)NC3CCC(O)CC3)c(C)c2c1 (centres undefined),nt,21*,6%,-8%,5%,nt
CC(=O)Nc1cccc(OCC(=O)Nc2sccc2C(N)=O)c1,69*,49*,-9%,0%,-7%,0%
COc1ccc(OCC(=O)NC(=S)Nc2ccc(S(=O)(=O)Nc3cc(C)on3)cc2)cc1,-2,1,10%,9%,-5%,-1%
CCOC(=O)c1cnc2c(ccc3ccccc32)c1NCCO,38*,12,-6%,-15%,1%,-11%
O=C(Nc1cccc(-c2nc3ccccc3[nH]2)c1)c1ccco1,42*,17,-5%,-110%,1%,-5%
Cc1ccc(N=C(NO)c2nonc2N)cc1,95*,46*,1%,3%,0%,3%
Cc1csc(NC(=O)CSCC(=O)Nc2ccccc2)n1,-4,-2,1%,2%,-1%,7%
O=C(CC1CC2CCC1C2)Nc1nc(-c2ccccn2)cs1 (centres undefined),78*,46*,7%,1%,-12%,-15%
O=C(Nc1ccc(F)cc1Cl)c1ccc2c(=O)n3c(nc2c1)CCC3,nt,nt,nt,nt,-3%,-5%
Nc1nnc(SCc2ccc(Cl)cc2)s1,+,14,8%,17%,2%,11%
COc1ccccc1Cc1nc(-c2cccnc2)no1,55*,37*,1%,-4%,-3%,-1%
COc1ccc(C(=O)NC(=O)Nc2ncccc2C)cc1,88*,40*,4%,-17%,0%,13%
Cc1cccc(C(=O)NCC(=O)N2CCN(S(=O)(=O)c3ccccc3)CC2)c1,nt,nt,nt,nt,0%,1%
O=C(Nc1ccc(N2CCN(C(=O)c3ccccc3)CC2)cc1)c1cccnc1,-5,-6,-3%,-3%,-1%,-4%

# From PubChem
